From publication PMC11024108

Target: Stress-70 protein, mitochondrial (UniProt P38646)
Assay: cross-link between two proteins; cross-linking mass spectrometry

Sequence of V-type proton ATPase subunit D, P57746 (P57746 whole entry): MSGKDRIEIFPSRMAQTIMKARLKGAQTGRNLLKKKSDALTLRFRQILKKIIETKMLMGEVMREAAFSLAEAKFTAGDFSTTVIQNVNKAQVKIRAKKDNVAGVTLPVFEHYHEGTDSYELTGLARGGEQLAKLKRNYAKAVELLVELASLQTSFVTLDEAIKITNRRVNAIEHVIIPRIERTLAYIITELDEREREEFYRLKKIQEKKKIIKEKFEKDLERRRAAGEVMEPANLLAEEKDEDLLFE

Listed as a hit, yes:
Electron transfer flavoprotein subunit beta, P38117
Pyrroline-5-carboxylate reductase 1, mitochondrial, P32322
Mitochondrial import inner membrane translocase subunit TIM44, O43615

Target: V-type proton ATPase 116 kDa subunit a 1 (UniProt Q9Z1G4)
Assay: as above

Sequence of V-type proton ATPase 116 kDa subunit a 1 (Q9Z1G4 whole entry): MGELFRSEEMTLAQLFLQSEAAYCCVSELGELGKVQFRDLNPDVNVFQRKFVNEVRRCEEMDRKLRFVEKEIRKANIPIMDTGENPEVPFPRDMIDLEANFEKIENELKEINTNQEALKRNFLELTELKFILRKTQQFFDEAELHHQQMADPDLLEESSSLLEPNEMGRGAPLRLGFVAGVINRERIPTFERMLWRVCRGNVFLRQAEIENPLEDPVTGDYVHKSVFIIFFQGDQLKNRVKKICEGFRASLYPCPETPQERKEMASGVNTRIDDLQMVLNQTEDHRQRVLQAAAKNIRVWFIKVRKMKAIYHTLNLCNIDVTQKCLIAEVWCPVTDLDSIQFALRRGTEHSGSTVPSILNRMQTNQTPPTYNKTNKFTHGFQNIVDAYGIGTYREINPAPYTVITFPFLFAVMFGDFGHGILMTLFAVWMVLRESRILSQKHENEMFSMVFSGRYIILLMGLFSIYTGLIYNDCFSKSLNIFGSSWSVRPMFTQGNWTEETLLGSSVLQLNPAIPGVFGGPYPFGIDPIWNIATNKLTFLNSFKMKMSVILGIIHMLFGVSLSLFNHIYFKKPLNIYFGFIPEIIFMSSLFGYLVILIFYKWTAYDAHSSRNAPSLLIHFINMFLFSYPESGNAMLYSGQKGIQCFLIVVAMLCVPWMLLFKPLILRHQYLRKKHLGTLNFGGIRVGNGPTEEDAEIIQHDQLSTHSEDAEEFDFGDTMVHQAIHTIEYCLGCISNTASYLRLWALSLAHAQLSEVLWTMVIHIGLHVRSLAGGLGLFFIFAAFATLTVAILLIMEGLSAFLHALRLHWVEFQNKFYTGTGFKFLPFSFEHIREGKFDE

Listed as a hit, yes:
Vesicle-associated membrane protein 1, Q62442
V-type proton ATPase subunit H, Q8BVE3
V-type proton ATPase subunit S1, Q9R1Q9

Target: V-type proton ATPase subunit B, brain isoform (UniProt P62814)
Sequence (P62814 whole entry, canonical isoform): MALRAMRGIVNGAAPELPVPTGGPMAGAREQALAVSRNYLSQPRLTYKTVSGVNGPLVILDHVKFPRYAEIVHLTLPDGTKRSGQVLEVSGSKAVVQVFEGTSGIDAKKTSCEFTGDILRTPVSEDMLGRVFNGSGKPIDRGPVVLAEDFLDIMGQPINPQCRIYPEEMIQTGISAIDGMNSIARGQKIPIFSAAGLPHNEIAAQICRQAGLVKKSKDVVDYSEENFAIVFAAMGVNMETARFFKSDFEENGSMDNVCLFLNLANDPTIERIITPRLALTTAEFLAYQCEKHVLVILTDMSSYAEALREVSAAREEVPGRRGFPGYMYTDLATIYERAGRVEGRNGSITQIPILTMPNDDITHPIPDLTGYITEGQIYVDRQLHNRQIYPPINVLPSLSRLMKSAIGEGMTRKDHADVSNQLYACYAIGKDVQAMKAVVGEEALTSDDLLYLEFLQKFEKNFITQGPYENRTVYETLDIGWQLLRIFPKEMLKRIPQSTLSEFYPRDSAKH
Assay: as above

Listed as a hit, yes:
V-type proton ATPase subunit D, P57746
V-type proton ATPase subunit E 1, P50518
V-type proton ATPase catalytic subunit A, P50516
